p53ts 39C tox: p53ts cell cytotoxicity, nonpermissive temperature. H1299-p53A138V viability at 39C, ATP luminescence, 24 h. Potency, µM (highest dose often 46.1 µM), actives largely listed as cytotoxic. 1.5% of 130,000 active. AID 902; also: nearly all actives have a fitted effect of over 55% in size
Imprint erasure: inducers of genomic imprint erasure in mouse ES cells. mouse ES Peg3-LacZ reporter, beta-gal luminescence, 40 h. Potency, µM (series often up to 60.7 µM), most hits filed as activators. 0.02% of 110,000 active. AID 1948
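Gelatin-coated wells received 300 freshly trypsinized female ES cells with a Peg3LacZ-Neo reporter on the maternal allele, then incubated 40 hours at 37C. BetaGlo was added for 5 minutes at room temperature before a single luminescence read.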
IkB sig inh: IkB pathway inhibition in ABC-DLBCL cells. ABC-DLBCL IkBa-CBG/CBR dual luciferase ratio, 4 h; response scale: scaled: untreated 0%, proteasome inhibitor 100%. Potency, µM (top dose mostly 57.1 µM). 0.04% of 110,000 active; active = well fitted curve in the direction sought with a large enough effect in the signal ratio, not every such curve was filed as active; inconclusive = small, poorly fitted or top-dose-only effect, or a change in a side signal; the % refers to the signal ratio;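 also: the direction sought is a rising ratio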
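Curves were fitted separately to fusion (green), unfused (red) and ratio luminescence, then classed by r2, magnitude and activity. Cells: OCI-Ly3, 4 h compound plus doxycycline at 37C; 10 uM MG-132 defined full response.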
p53ts 32C kill: kills p53ts cells at the permissive temperature. H1299-p53A138V at 32C, ATP luminescence viability, 24 h. AID 924. 0.93% of 130,000 active. Potency, µM (titrated, usually from 46.1 µM), usual class: cytotoxic; also: nearly all actives have a fitted effect of over 55% in size
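ATP-content luminescence (ATPlite) read-out after 24 h compound exposure at 32C in H1299-p53A138V cells (600/well). Tested up to 46 uM. Normalized to DMSO (0%) and 100 uM tamoxifen (100% killing); Hill-fit AC50.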
Large screens that a line does not name were inactive; ! = a repeat was not active. In the library only some 1.8% were active in any assay of this set; here they are far more common. Unless noted, calls follow the shape of the dose curve; as a rule, active = well fitted curve in the direction sought with a large enough effect; inconclusive = small, poorly fitted or top-dose-only effect, or another doubt; inactive = no such curve, though single readings can be large; an effect the other way counts as inactive or inconclusive.

O=C(NCc1ccco1)c1ccc(Cn2c(SCc3ccccc3F)nc3cccnc32)cc1	none (no result: p53ts 39C tox, Imprint erasure, IkB sig inh)
CCOc1ccc(OCC(=O)Nc2nnc3n2CCS3)cc1	Imprint erasure inconclusive
COc1cc(/C=C(\C#N)c2nc3ccc(C)cc3[nH]2)ccc1OCc1ccc(C)cc1	p53ts 39C tox 3.98µM, IkB sig inh inconclusive, p53ts 32C kill 15.8µM
Cc1csc(C(C#N)C(=O)c2cc3ccccc3o2)n1 (stereo not drawn)	p53ts 39C tox 5.01µM, IkB sig inh inconclusive, p53ts 32C kill 5.01µM
COc1cccc2sc(N3CCN(c4nc5ccccc5s4)CC3)nc12	none
COc1cccc2oc(-c3ccc(O)cc3)cc(=O)c12	p53ts 39C tox 7.9µM, p53ts 32C kill 6.3µM
CC(=O)Nc1ccc(NC(=O)C2(c3cccs3)CCOCC2)cc1	none
CCCN1CCN(CCCNC(=O)c2cc3c(s2)-c2c(C)cccc2OC3)CC1	p53ts 39C tox 10µM, IkB sig inh inconclusive, p53ts 32C kill inconclusive
Cc1ccc2[nH]c(-c3ccccc3)cc(=O)c2c1	p53ts 39C tox 5µM, p53ts 32C kill 6.3µM
COc1ccc(C2c3c(-c4ccccc4O)n[nH]c3C(=O)N2Cc2ccco2)cc1 (stereo not drawn)	p53ts 39C tox inconclusive, IkB sig inh inconclusive
O=C1c2ccccc2C(=O)c2c1ccc(O)c2O	none (no result: IkB sig inh)
Cc1nc(NC(=O)c2cc3c(s2)CCCCC3)sc1C(=O)N(C)C	IkB sig inh inconclusive
O=C1c2ccccc2C(=O)C1c1ccc2ccccc2n1	p53ts 39C tox 2.5µM, IkB sig inh inconclusive, p53ts 32C kill inconclusive
Cc1cccc(CSc2nc3cccnc3n2Cc2ccc(C(=O)NCc3ccco3)cc2)c1	none (no result: p53ts 39C tox, Imprint erasure, IkB sig inh)
O=C(NCC1CCN(Cc2ccccc2F)CC1)Nc1ccc(F)c(Cl)c1	IkB sig inh inconclusive
COc1cccc(NS(=O)(=O)c2cn(C)c(=O)n(C)c2=O)c1	p53ts 39C tox 13µM, p53ts 32C kill 7.9µM
COc1ccc2oc(=O)c(-c3nc4ccc(C)cc4[nH]3)cc2c1	p53ts 39C tox inconclusive, IkB sig inh inconclusive
Cc1cc(F)ccc1NC(=O)CS(=O)(=O)c1cccc2nsnc12	p53ts 39C tox 0.0398µM
COc1cccc2oc(SC)cc(=O)c12	none (no result: p53ts 39C tox, IkB sig inh, p53ts 32C kill)
C=C1C(=O)O[C@@H]2[C@@H]1CC/C(C)=C\CC[C@@]1(C)O[C@H]21	p53ts 39C tox 6.31µM!, IkB sig inh inconclusive, p53ts 32C kill 6.31µM!
O=c1c(O)c(-c2ccc(O)c(O)c2)oc2c(OC[C@H]3O[C@@H](O)[C@@H](O)[C@H](O)[C@@H]3O)c(O)cc(O)c12	none (no result: p53ts 39C tox, Imprint erasure, p53ts 32C kill)
Cc1ccc(Cn2c(C(=O)O)c(CNCc3ccc(OC(C)C)cc3)c3ccc(C)cc32)cc1	p53ts 39C tox 15.8µM, IkB sig inh inconclusive
Cc1ccc2scc(N3CCCC(C)C3)c(=O)c2c1 (stereo not drawn)	p53ts 39C tox inconclusive, IkB sig inh inconclusive, p53ts 32C kill 13µM
O=C(Nc1ccc(N2CCOCC2)cc1)c1cnsn1	p53ts 39C tox 5µM, IkB sig inh inconclusive, p53ts 32C kill 4µM
C=CC(C1=CC(=O)C(OC)=CC1=O)c1ccccc1 (stereo not drawn)	p53ts 32C kill 12.6µM (no result: IkB sig inh)
FC(F)(F)c1cccc(Nc2c3c(nc4ccc(Cl)cc24)CCC3)c1	p53ts 39C tox 13µM, IkB sig inh inconclusive, p53ts 32C kill 11µM
Cc1cccc(-n2ncc3c(NC4CCCCC4)ncnc32)c1	p53ts 39C tox 15.8µM, p53ts 32C kill 10µM
OC[C@@H]1O[C@@H](n2cnc3cncnc32)[C@@H](O)[C@H]1O	none (no result: Imprint erasure)
COc1ccc(C(=O)N=c2nc3ccccn3s2)cc1	p53ts 39C tox 0.32µM, IkB sig inh inconclusive, p53ts 32C kill 0.79µM
CCOc1ccccc1N(C)C(=O)c1cc(S(=O)(=O)NCCc2ccc(Cl)cc2)ccc1F	IkB sig inh inconclusive
CSc1cccc(Nc2cc(C(=O)NCCCN(Cc3ccccc3)C(C)C)c3ccccc3n2)c1	p53ts 39C tox 16µM, p53ts 32C kill inconclusive
O=c1cc(-c2cccc(O)c2)oc2cccc(O)c12	none (no result: IkB sig inh)
CCCCC#Cc1nc(N)c2ncn([C@@H]3O[C@@H](C(=O)NCC)[C@H](O)[C@@H]3O)c2n1	IkB sig inh inconclusive (no result: Imprint erasure)
O=C(NCCCN1CCN(c2ccccc2F)CC1)c1cc2c(s1)-c1ccccc1OC2	p53ts 39C tox 12.6µM, IkB sig inh inconclusive, p53ts 32C kill inconclusive
CCOC(=O)[C@]1(C(NC(=O)OC)c2cccc(F)c2)CCCC1=O (stereo partly drawn)	none (no result: Imprint erasure, IkB sig inh)
CN(C)CCN(Cc1ccco1)C(=O)c1oc2ccccc2c1NC(=O)c1cccc(F)c1	p53ts 39C tox 10µM, Imprint erasure inconclusive
COc1ccc(-c2ccc(-c3nnn(CC(=O)N4CCOCC4)n3)cc2)cc1	p53ts 39C tox inconclusive, p53ts 32C kill 2.51µM
Cc1ccc(S(=O)(=O)C(CNC(=O)COc2ccc(Cl)cc2)c2ccco2)cc1 (stereo not drawn)	none
CCOC(=O)c1sc(NC(=O)c2ccc(Cl)s2)cc1C	p53ts 32C kill inconclusive
CCC(Sc1nncn2c1cc1oc(C)cc12)C(=O)Nc1ccc(F)cc1 (stereo not drawn)	p53ts 39C tox 20µM, IkB sig inh inconclusive
COc1cccc2sc(N(C)c3ccccc3)nc12	p53ts 39C tox 12.6µM, p53ts 32C kill 10µM
Cc1cc(C)nc(N(C#N)CC(=O)N2CCC(C(N)=O)CC2)n1	p53ts 32C kill 3.98µM
CCn1c(CC2C(=O)N(C)c3ccc(Br)cc32)nc2ccccc2c1=O (stereo not drawn)	none
Cc1cccc(N(C)S(=O)(=O)c2cc3[nH]c(=O)c(=O)[nH]c3cc2C)c1	none (no result: p53ts 39C tox, Imprint erasure, IkB sig inh)
CCCn1c2ccccc2c2cnn(CC(=O)N(CCCOC(C)C)Cc3ccco3)c(=O)c21	none (no result: p53ts 39C tox, Imprint erasure, IkB sig inh)
O=C(O)CCC/C=C\C[C@H]1[C@@H](/C=C\[C@@H](O)C2Cc3ccccc3C2)[C@H](F)C[C@H]1O	none (no result: p53ts 39C tox, Imprint erasure, p53ts 32C kill)
CCC(=O)Nc1ccc(NC(=O)c2cc3ccccc3o2)cc1	none
Cc1ccc(/C=C/c2nc3ccccc3[nH]2)cc1	p53ts 39C tox 0.501µM, IkB sig inh inconclusive, p53ts 32C kill 0.501µM
CCSc1nc2sc3c(c2c(=O)n1-c1ccc(C)c(Cl)c1)CCN(C(C)=O)C3	none
CCC(Cc1ccccc1)NC(=O)Cn1ncc2c3ccccc3n(Cc3ccc(F)cc3)c2c1=O (stereo not drawn)	p53ts 39C tox 10µM, p53ts 32C kill inconclusive
CC(C)c1ccc(-c2noc(SCC(=O)N3CCN(c4ccccc4F)CC3)n2)cc1	p53ts 39C tox 6.31µM, p53ts 32C kill inconclusive
Cc1cc(C)cc(C(=O)Nc2nnc(SCC(=O)N3CCCc4ccccc43)s2)c1	none (no result: Imprint erasure, IkB sig inh, p53ts 32C kill)
CNC(=O)C1CCC(Cn2c(=O)c3sccc3n(CC(=O)NCc3cccc(OC)c3)c2=O)CC1 (stereo not drawn)	none
Cc1ccc(CSc2nc3cccnc3n2Cc2ccc(C(=O)NCc3ccco3)cc2)cc1	p53ts 32C kill 5.62µM (no result: p53ts 39C tox, Imprint erasure, IkB sig inh)
COc1ccc(OC)c(NC(=O)Nc2cccc(OCc3cc(=O)n4cc(C)ccc4n3)c2)c1	p53ts 39C tox 6.3µM, IkB sig inh inconclusive, p53ts 32C kill 6.3µM
Cc1ccc(CNCc2c(C(=O)O)n(Cc3ccc(C)cc3)c3cc(C)ccc23)cc1	p53ts 39C tox inconclusive, IkB sig inh inconclusive, p53ts 32C kill inconclusive
O=C(Nc1ccc(N2CCOCC2)cc1)c1ccncc1	none (no result: Imprint erasure, IkB sig inh)
COc1ccc2nc(SCC(N)=O)[nH]c2c1	none
CCCN1C(=O)C(Cc2nc3ccccc3c(=O)n2CC)c2cc(Br)ccc21 (stereo not drawn)	p53ts 39C tox 10µM, IkB sig inh inconclusive
